Values joined by “and” are separate entries in the source; they are usually repeats but may differ in a detail not shown here. Equal values may be shown once. Results filed as inconclusive are left out. Active and inactive are the calls of the source.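 How the source made its calls, unless noted: active means normalized viability below 100% at a tested concentration; inactive means the rest.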
How the values were obtained:
[1] = Wnt pathway potentiators raising nuclear beta-catenin – imaging, WNT3A-conditioned medium, mouse C2C12, NPC library, primary screen (AID 1117326; in the data active means nuclear beta-catenin stimulation mostly above about 4.2%, no sharp cut-off; inactive means mostly below about 10%); conditions: stronger effect = higher value
[2] = stimulators of insulin release from INS-1E, primary screen, cell-based, 5 mM glucose, NPC library (AID 1117329;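 active means compound raises insulin release from rat beta cells at 5 mM glucose, no numeric limit stated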); conditions: rat INS-1E insulin secretion, at 10 µM, stronger effect = higher value
[3] = growth inhibition of GSK3B-pretreated HCT116 cells – cell-based, CellTiter-Glo, 0.2 to 20 µM (AID 1117336;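 active means compounds lowering colon cancer cell viability after pretreatment blocking the GSK3B kinase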); conditions: HCT116 viability after GSK3B inhibitor, at 20 µM, stronger effect = higher value
[4] = inhibition of endothelial tube formation, primary screen, imaging, VEGF stimulated, CD31 staining, tube area, NPC library (AID 1117340;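 active means compound that reduces growth-factor-driven endothelial tube area in a mixed cell culture, no cutoff stated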); conditions: VEGF-stimulated ADSC/ECFC co-culture, at 10 µM, stronger effect = higher value
[5] = GLP1 release stimulators, primary, NCI-H716, NPC library (AID 1117341;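 active means compound raises GLP1 secretion from the human gut endocrine cells, with no numeric limit stated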); conditions: NCI-H716 cells, at 10 µM, stronger effect = higher value
[6] = HCT116 colon cancer cell growth inhibition, primary screen, CellTiter-Glo luminescence, NPC library (AID 1117342;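 active means compounds that lower survival of HCT116 colon cancer cells in the luminescence readout, no numeric limit stated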); conditions: at 20 µM (top of the series)
[7] = reduced SW480 viability measured with CellTiter-Glo, NPC library, primary (AID 1117343;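 active means compounds that lower viability of the colon cancer cells in the luminescence readout, with no numeric limit stated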); conditions: CellTiter-Glo luminescence; at 20 µM (top of the series) unless noted
[8] = NPC library primary testing for decreased DLD-1 cell viability via CellTiter-Glo (AID 1117346;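 active means compounds that lower survival of DLD-1 colon cancer cells in the luminescence readout, no cutoff given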); conditions: DLD-1 viability, CellTiter-Glo luminescence; at 20 µM (top of the series)
[9] = viability loss in pontine glioma line – cell-based, SU-DIPG-XVII, MIPE5.0, CellTiter-Glo, qHTS, dose response (AID 1347060; cut-off not given, nearly all actives have AC50 up to about 26 µM;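 on AC50: cells exposed to compound for 48 hours before viability readout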); conditions: CellTiter-Glo ATP luminescence
[10] = viability loss in pontine glioma line – cell-based, SU-DIPG-XIII, MIPE4.0, CellTiter-Glo, qHTS, dose response (AID 1347061; cut-off not given, nearly all actives have AC50 up to about 37 µM;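 further: cells exposed to compound for 48 hours before readout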); conditions: CellTiter-Glo ATP luminescence
[11] = viability loss in pontine glioma line – cell-based, JHH-DIPG-1, MIPE4.0, CellTiter-Glo, qHTS, dose response (AID 1347062; cut-off not given, nearly all actives have AC50 up to about 27 µM;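 on AC50: cells exposed to compound for two days before readout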); conditions: JHH-DIPG-1 viability, CellTiter-Glo ATP luminescence
[12] = growth inhibition of DIPG cells – cell-based, MIPE5.0 library, qHTS (AID 1347068; cut-off not given, nearly all actives have IC50 up to about 30 µM;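 on IC50: cells exposed to compound for 48 hours before viability readout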); conditions: SU-DIPG-XXV viability
[13] = biological target: NAD(+) hydrolase SARM1 (Homo sapiens) (UniProt Q6SZW1); assay: blocking NAD cleavage by SARM1 SAM-TIR – cell lysate, NAD-Glo luminescence (AID 1508614;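 active means compound whose remaining NAD level is above about 45 nM, limit read from the data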); conditions: SAM-TIR HEK293T lysate NADase, at 1 µM, stronger effect = higher value
NAD(+) hydrolase SARM1 (Homo sapiens), sequence (Q6SZW1 whole entry, looked up): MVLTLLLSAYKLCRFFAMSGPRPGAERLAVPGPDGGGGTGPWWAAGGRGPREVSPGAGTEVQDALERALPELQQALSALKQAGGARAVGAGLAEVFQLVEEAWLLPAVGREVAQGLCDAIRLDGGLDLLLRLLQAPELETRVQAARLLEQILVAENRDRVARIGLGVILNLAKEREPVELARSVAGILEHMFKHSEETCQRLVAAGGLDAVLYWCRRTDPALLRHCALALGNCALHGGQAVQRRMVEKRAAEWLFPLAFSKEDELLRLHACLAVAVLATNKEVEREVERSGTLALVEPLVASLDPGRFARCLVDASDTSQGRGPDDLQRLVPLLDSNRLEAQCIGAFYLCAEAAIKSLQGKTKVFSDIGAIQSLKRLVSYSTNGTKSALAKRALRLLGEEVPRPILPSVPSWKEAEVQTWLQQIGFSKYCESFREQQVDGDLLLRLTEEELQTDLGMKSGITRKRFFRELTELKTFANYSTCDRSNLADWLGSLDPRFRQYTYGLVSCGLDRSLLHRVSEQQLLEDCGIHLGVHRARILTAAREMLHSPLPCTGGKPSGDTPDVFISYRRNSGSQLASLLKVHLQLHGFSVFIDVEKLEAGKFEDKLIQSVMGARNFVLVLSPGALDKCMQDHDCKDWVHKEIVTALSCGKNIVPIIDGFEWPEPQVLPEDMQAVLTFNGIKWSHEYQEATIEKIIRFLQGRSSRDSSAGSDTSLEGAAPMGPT

[14] = P. berghei load reduction in hepatocytes – cell-based, HepG2, luciferase luminescence, HepG2 viability, primary screen (AID 624349; in the data active means parasite load remaining mostly below about 12%, no sharp cut-off; inactive means mostly above about 10%;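 further: 100% = mean of DMSO negative control wells on the same plate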); conditions: P. berghei liver stage in HepG2, luciferase luminescence, concentration not given here; parasite load remaining: stronger effect = lower value; viability: measured here: HepG2 viability without parasites
[15] = tested on: Aerobactin synthetase IucA (Klebsiella pneumoniae); assay: inhibition of K. pneumoniae IucA enzyme – biochemical, Tocris library, absorbance (AID 1345561; call rule not given here;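 further: 100% = enzyme without compound and 0% = no enzyme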); conditions: purified IucA enzyme assay, absorbance (OD) read-out; stronger effect = lower value;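 tested at 8 µM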
[16] = MELAS cybrid and Rieske KO viability enhancers – cell-based, MELAS cybrids, Rieske KO mouse fibroblasts, CellTiter-Glo, primary screen (AID 1508586;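 active means mean z-score across replicates of 1.96 or higher in either the MELAS or the Rieske mutant cell line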;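 further: z relative to plate mean and SD of compound and empty wells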); conditions: low glucose
[17] = galactose survival enhancers in mitochondrial complex I cybrids – cell-based, galactose medium, ATP luminescence, primary screen (AID 1645843;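 active means z-score of at least 1.8 in each of two replicates, scored against plate mean and spread of sample wells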;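 further: positive z means more ATP and so rescue of galactose-driven cybrid death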); conditions: complex I mutant cybrid cells, 72 h, stronger effect = higher value
[18] = drug combination growth inhibition, ovarian cancer – cell-based, oncology-focused library, rucaparib conditional, profiling panel (AID 1508598); conditions: patient-derived ovarian cancer cells, CellTiter-Glo viability, 144 h, stronger effect = lower value

CCCCCOC(=O)Nc1nc(=O)n([C@@H]2O[C@H](C)[C@@H](O)[C@H]2O)cc1F
-1.4%: nuclear beta-catenin stimulation ([1]; stimulation, at 2 µM)
inactive: nuclear beta-catenin stimulation ([1]; at 10 µM) 0.5% | insulin secretion stimulation [2] -0.1% | viability decrease [3] -9.5% | tube area decrease [4] 5.3% | GLP1 secretion stimulation [5] -0.5% | inhibition of viability [6] 0.7% | viability decrease (inhibition) [7] -2% | viability decrease (inhibition) [8] -8.6% | outcome [9] | outcome [10] | outcome [11] | outcome [12] | remaining NAD [13] 10 nM

CNCCC(Oc1ccccc1OC)c1ccccc1 (centres undefined)
99.6% and 98.5%: viability [14]
inactive: parasite load remaining [14] 99.2% and 34.1% | nuclear beta-catenin stimulation ([1]; at 10 µM) -0.2% | insulin secretion stimulation [2] 8% | viability decrease [3] -108% | tube area decrease [4] 0.4% | GLP1 secretion stimulation [5] 1.3% | inhibition of viability [6] 1.93% | viability decrease (inhibition) [7] 16.6% | viability decrease (inhibition) [8] -38.2% | remaining activity [15] 107% | z-score ([16]; MELAS cybrid survival, CellTiter-Glo 48 h, stronger effect = higher value) -0.579 and 0.865 | z-score [17] -0.245 and -0.495 and 0.12
0.5%: nuclear beta-catenin stimulation ([1]; stimulation, at 2 µM)
-0.0039 and 1.57: z-score ([16]; Rieske KO mouse fibroblast survival, CellTiter-Glo 72 h)

CC(C)C[C@H](NC(=O)[C@H](Cc1ccccc1)NC(=O)c1cnccn1)B(O)O
137%: nuclear beta-catenin stimulation ([1]; stimulation, at 2 µM)
active: nuclear beta-catenin stimulation ([1]; at 10 µM) 132% | viability decrease [3] 99% | tube area decrease [4] 107% | inhibition of viability [6] 100% | viability decrease (inhibition) [7] 132% | viability decrease (inhibition) [8] 95.4% | AC50 [9] 0.0209 µM | AC50 [10] 2.09 µM | AC50 [11] 0.0209 µM | IC50 [12] 0.0263 µM | viability ([18]; at 0.000305 µM, OCI-P5x cells, with rucaparib 20 µM, 100% = cells with rucaparib alone) 85.1% | viability ([18]; at 0.000305 µM, OCI-P5x cells, without rucaparib) 23.5% | viability ([18]; at 0.00122 µM, OCI-P5x cells, with rucaparib 20 µM, 100% = cells with rucaparib alone) 85.3% | viability ([18]; at 0.00122 µM, OCI-P5x cells, without rucaparib) 28.3% | viability ([18]; at 0.00488 µM, OCI-P5x cells, without rucaparib) 94.3% | viability ([18]; at 0.0195 µM, OCI-C5x cells, with rucaparib 10 µM, 100% = cells with rucaparib alone) 38.9% | viability ([18]; at 0.0195 µM, OCI-C5x cells, without rucaparib) 15.9% | viability ([18]; at 0.0195 µM, OCI-P5x cells, with rucaparib 20 µM, 100% = cells with rucaparib alone) 5.88% | viability ([18]; at 0.0195 µM, OCI-P5x cells, without rucaparib) 1.5% | viability ([18]; at 0.0781 µM, OCI-C5x cells, with rucaparib 10 µM, 100% = cells with rucaparib alone) 2.87% | viability ([18]; at 0.0781 µM, OCI-C5x cells, without rucaparib) 2.36% | viability ([18]; at 0.0781 µM, OCI-P5x cells, with rucaparib 20 µM, 100% = cells with rucaparib alone) 1.94% | viability ([18]; at 0.0781 µM, OCI-P5x cells, without rucaparib) 1.08% | viability ([18]; at 0.313 µM, OCI-C5x cells, with rucaparib 10 µM, 100% = cells with rucaparib alone) 2.19% | viability ([18]; at 0.313 µM, OCI-C5x cells, without rucaparib) 1.67% | viability ([18]; at 0.313 µM, OCI-P5x cells, with rucaparib 20 µM, 100% = cells with rucaparib alone) 1.91% | viability ([18]; at 0.313 µM, OCI-P5x cells, without rucaparib) 0.96% | viability ([18]; at 1.25 µM, OCI-C5x cells, with rucaparib 10 µM, 100% = cells with rucaparib alone) 1.59% | viability ([18]; at 1.25 µM, OCI-C5x cells, without rucaparib) 1.6% | viability ([18]; at 1.25 µM, OCI-P5x cells, with rucaparib 20 µM, 100% = cells with rucaparib alone) 1.8% | viability ([18]; at 1.25 µM, OCI-P5x cells, without rucaparib) 0.86% | viability ([18]; at 5 µM, OCI-C5x cells, with rucaparib 10 µM, 100% = cells with rucaparib alone) 1.34% | viability ([18]; at 5 µM, OCI-C5x cells, without rucaparib) 1.65% | viability ([18]; at 5 µM, OCI-P5x cells, with rucaparib 20 µM, 100% = cells with rucaparib alone) 1.02% | viability ([18]; at 5 µM, OCI-P5x cells, without rucaparib) 0.609%
inactive: insulin secretion stimulation [2] 2.1% | GLP1 secretion stimulation [5] 1.6% | viability ([18]; at 0.000305 µM, OCI-C5x cells, with rucaparib 10 µM, 100% = cells with rucaparib alone) 114% | viability ([18]; at 0.000305 µM, OCI-C5x cells, without rucaparib) 117% | viability ([18]; at 0.00122 µM, OCI-C5x cells, with rucaparib 10 µM, 100% = cells with rucaparib alone) 114% | viability ([18]; at 0.00122 µM, OCI-C5x cells, without rucaparib) 113% | viability ([18]; at 0.00488 µM, OCI-C5x cells, with rucaparib 10 µM, 100% = cells with rucaparib alone) 119% | viability ([18]; at 0.00488 µM, OCI-C5x cells, without rucaparib) 115% | viability ([18]; at 0.00488 µM, OCI-P5x cells, with rucaparib 20 µM, 100% = cells with rucaparib alone) 102%

Source: PubChem BioAssay
